Laboratory results: PubChem BioAssay (NCI)
The panel holds about 83,000 compounds, 20% with a hit somewhere; the sample as a whole holds those more often.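 Method: cells in 96-well plates; compound added at one concentration; 48 h incubation; percent growth measured; values under 10 scored active.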 The source made the active and inactive calls.

Each compound was assayed on HCT-116 colon (assay: NCI-60 one-dose screen, 48 h (100 = growth as untreated, 0 = no growth, -100 = all killed)). Conditions: 10 µM unless noted.

Compound	growth
FC(F)(F)CN1CCN(CCn2c(C(F)(F)F)cc3c(Cl)ncnc32)CC1	1.79% (active)
O=C1NC(=NC23CC4CC(CC(C4)C2)C3)N/C1=C\c1ccc2ncccc2c1	3.24% (active)
COc1cc2cc(C(=O)N3C[C@@H](CCl)c4c3cc(OC(=O)N(CCC(=O)N3CCN(C)CC3)C3CCCCC3)c3ccccc43)[nH]c2c(OC)c1OC	-88.1% (active)
O=C(Cn1c(-c2ccccc2)nc2ccccc21)N=Nc1c(O)[nH]c2ccc(Cl)cc12	-23.7% (active)
Cn1cc(-c2cc(N)n3nc(-c4c[nH]c5ccc(Cl)cc45)cc3n2)c2cccnc21	-90.7% (active)
COc1ccc(NC(=O)N/N=C/c2c[nH]c3ccccc23)cc1	21.5% (inactive)
C[C@H]1[C@@H](CC(=O)N[C@@H](Cc2coc3ccccc23)B(O)O)O[C@@H]2OC3(C)CC[C@H]4[C@H](C)CC[C@@H]1[C@@]24O3	-56.6% (active)
CCCCCCCCc1cccc(CC(=O)Nc2ccc(C)cc2C(=O)O)c1	28.1% [25 µM] (inactive)
CC(C)(C)C(=O)c1c2c(c3ccc4c5ccccc5ccc4n13)C(=O)c1ccccc1C2=O	90.7% (inactive)
CN(C)CCCc1ccc(Nc2cnn(C)c(=O)c2Cl)cc1	95.5% (inactive)
N#Cc1cc(-c2ccnc(Nc3ccc(N4CCN(C5COC5)CC4)cc3)n2)ccc1N1CCCC1	49% (inactive)
O=C(c1ccc(Cl)cc1)C1[C@H](c2ccccc2Cl)[C@@H](c2ccccc2)NC12C(=O)Nc1ccc(Br)cc12 (some centres not stated)	-98.9% (active)
C=CCSc1nnc(-c2ccc(-c3nc4ccccc4[nH]3)cc2)o1	74.9% (inactive)
CCCN(CCC)S(=O)(=O)c1ccc(C(=O)O)cc1.CCCN(CCC)S(=O)(=O)c1ccc(C(=O)O)cc1.[Cl][Pt+2][Cl].[NH2-].[NH2-]	2.04% (active)
O=C(Cc1c(-c2cccc([N+](=O)[O-])c2)n(-c2ncnc3c2c(-c2ccccc2)c(-c2ccccc2)n3Cc2ccccc2)[nH]c1=O)c1ccc(Cl)c(Cl)c1	32.3% (inactive)
Cn1cc(-c2cc(N)n3nc(-c4c[nH]c5ccccc45)cc3n2)c2ccccc21	-88% (active)
Clc1ccc(-c2nc3ccc(-c4nnc(SCc5ccccc5)o4)cc3[nH]2)cc1	2.75% (active)
N#CC1=C(c2ccco2)Nc2c(c(-c3ccccc3)nn2-c2ccccc2)C12C(=O)Nc1ccc(Cl)cc12 (configuration not stated)	-73.1% (active)
Cc1ccc(/C=C/C(=O)c2ccc(S(=O)(=O)NCCNc3nc(N(C)C)nc(N4CCOCC4)n3)cc2)cc1	-21.6% (active)
Cc1nc2sccn2c1-c1nnc(SCc2ccccc2)o1	91.6% (inactive)
Cc1nc2sccn2c1-c1nnc(SCC(C)C)o1	82.8% (inactive)
CN(CCSSCCN1CCOCC1)C(=O)Oc1cc2c(c3ccccc13)[C@H](CCl)CN2C(=O)c1cc2cc(OCCCN3CCC3)ccc2[nH]1	-49.1% (active)
O=C1/C(=C/c2cnc(-c3ccccc3)s2)SC(=S)N1Cc1ccc2c(c1)OCO2	69.4% (inactive)
O=C(Cn1c(-c2ccccc2)nc2ccccc21)N=Nc1c(O)[nH]c2ccc(Br)cc12	1.09% (active)
COc1ccc(N=Nc2c(N)nn3c(N)c(C#N)c(-c4ccc(C)cc4)nc23)cc1	45.4% (inactive)
O=C1Nc2cc(-c3ccc(NS(=O)(=O)c4ccc(C(F)(F)F)cc4)cc3)ccc2/C1=C/c1ccc[nH]1	2.8% (active)
COC(=O)c1c(C(=O)OC)c2c3ccccc3c3ccccc3n2c1C(=O)C(F)(F)F	98.7% (inactive)
COc1cccc(-c2ccc(/C=N/NC(=O)c3[nH]c4ccc(Br)cc4c3-c3ccccc3)s2)c1	-27.5% (active)
COc1ccc(NC(=O)CSc2nnc(-c3ccc(-c4nc5ccccc5[nH]4)cc3)o2)cc1	2.37% (active)

What follows are compounds tested on HCC-2998 colon in the same assay as above. Conditions: 10 µM unless noted.

Compound	growth
COc1ccc2[nH]c(=O)cc(-n3ncc(C(=O)/C=C/c4cc(OC)c(OC)c(OC)c4)c3C)c2c1	-93.9% (active)
COc1ccccc1NC(=O)c1ccc(NC(=O)CCl)s1	27.2% (inactive)
Cc1ccc(C(C)C)cc1Oc1cccc(-c2c(-c3ccc(C(F)(F)F)cc3)ncn2C2CCNCC2)n1	-85.4% (active)
O=C(c1ccc(O)cc1)C1[C@H](c2ccc(Cl)cc2)[C@@H](c2ccccc2)NC12C(=O)Nc1ccccc12 (some centres not stated)	-61.1% (active)
COc1c(B(O)O)cccc1-c1nc2ccc3cn[nH]c3c2c2c1CCCC2	86.9% (inactive)
COc1ccc(S(=O)(=O)Nc2ccc(-c3ccc4c(c3)NC(=O)/C4=C\c3ccc[nH]3)cc2)cc1OC	24.2% (inactive)
Cc1ccc2c(c1)nc(-c1ccccc1)n2CC(=O)N=Nc1c(O)[nH]c2ccc(Cl)cc12	-71.3% (active)
Cc1nn(-c2ccccc2)c2nc(C)n(CC(=O)N/N=C/c3ccccc3O)c(=O)c12	27.4% (inactive)
Cc1cc(C)c2[nH]c(=O)c(C(c3nnnn3Cc3ccc4c(c3)OCO4)N3CCN(C)CC3)cc2c1 (configuration not stated)	121% (inactive)
FC(F)(F)CN1CCN(CCn2c(C(F)(F)F)cc3c(Cl)ncnc32)CC1	-96.7% (active)
O=C1NC(=NC23CC4CC(CC(C4)C2)C3)N/C1=C\c1ccc2ncccc2c1	22.7% (inactive)
COc1cc2cc(C(=O)N3C[C@@H](CCl)c4c3cc(OC(=O)N(CCC(=O)N3CCN(C)CC3)C3CCCCC3)c3ccccc43)[nH]c2c(OC)c1OC	-91% (active)
O=C(Cn1c(-c2ccccc2)nc2ccccc21)N=Nc1c(O)[nH]c2ccc(Cl)cc12	19.5% (inactive)
Cn1cc(-c2cc(N)n3nc(-c4c[nH]c5ccc(Cl)cc45)cc3n2)c2cccnc21	-98.5% (active)
COc1ccc(NC(=O)N/N=C/c2c[nH]c3ccccc23)cc1	44.3% (inactive)
C[C@H]1[C@@H](CC(=O)N[C@@H](Cc2coc3ccccc23)B(O)O)O[C@@H]2OC3(C)CC[C@H]4[C@H](C)CC[C@@H]1[C@@]24O3	-83.1% (active)
CCCCCCCCc1cccc(CC(=O)Nc2ccc(C)cc2C(=O)O)c1	69.4% [25 µM] (inactive)
CC(C)(C)C(=O)c1c2c(c3ccc4c5ccccc5ccc4n13)C(=O)c1ccccc1C2=O	112% (inactive)
CN(C)CCCc1ccc(Nc2cnn(C)c(=O)c2Cl)cc1	118% (inactive)

Compound	growth
N#Cc1cc(-c2ccnc(Nc3ccc(N4CCN(C5COC5)CC4)cc3)n2)ccc1N1CCCC1	75.4% (inactive)
O=C(c1ccc(Cl)cc1)C1[C@H](c2ccccc2Cl)[C@@H](c2ccccc2)NC12C(=O)Nc1ccc(Br)cc12 (some centres not stated)	-94.2% (active)
C=CCSc1nnc(-c2ccc(-c3nc4ccccc4[nH]3)cc2)o1	97.9% (inactive)
CCCN(CCC)S(=O)(=O)c1ccc(C(=O)O)cc1.CCCN(CCC)S(=O)(=O)c1ccc(C(=O)O)cc1.[Cl][Pt+2][Cl].[NH2-].[NH2-]	-27.6% (active)
O=C(Cc1c(-c2cccc([N+](=O)[O-])c2)n(-c2ncnc3c2c(-c2ccccc2)c(-c2ccccc2)n3Cc2ccccc2)[nH]c1=O)c1ccc(Cl)c(Cl)c1	26.7% (inactive)
Cn1cc(-c2cc(N)n3nc(-c4c[nH]c5ccccc45)cc3n2)c2ccccc21	-77.1% (active)
Clc1ccc(-c2nc3ccc(-c4nnc(SCc5ccccc5)o4)cc3[nH]2)cc1	39.4% (inactive)
N#CC1=C(c2ccco2)Nc2c(c(-c3ccccc3)nn2-c2ccccc2)C12C(=O)Nc1ccc(Cl)cc12 (configuration not stated)	64.8% (inactive)
Cc1ccc(/C=C/C(=O)c2ccc(S(=O)(=O)NCCNc3nc(N(C)C)nc(N4CCOCC4)n3)cc2)cc1	114% (inactive)
Cc1nc2sccn2c1-c1nnc(SCc2ccccc2)o1	103% (inactive)
Cc1nc2sccn2c1-c1nnc(SCC(C)C)o1	113% (inactive)
CN(CCSSCCN1CCOCC1)C(=O)Oc1cc2c(c3ccccc13)[C@H](CCl)CN2C(=O)c1cc2cc(OCCCN3CCC3)ccc2[nH]1	-64.7% (active)
O=C1/C(=C/c2cnc(-c3ccccc3)s2)SC(=S)N1Cc1ccc2c(c1)OCO2	102% (inactive)
O=C(Cn1c(-c2ccccc2)nc2ccccc21)N=Nc1c(O)[nH]c2ccc(Br)cc12	0.134% (active)
COc1ccc(N=Nc2c(N)nn3c(N)c(C#N)c(-c4ccc(C)cc4)nc23)cc1	73% (inactive)
O=C1Nc2cc(-c3ccc(NS(=O)(=O)c4ccc(C(F)(F)F)cc4)cc3)ccc2/C1=C/c1ccc[nH]1	30.5% (inactive)
COC(=O)c1c(C(=O)OC)c2c3ccccc3c3ccccc3n2c1C(=O)C(F)(F)F	122% (inactive)
COc1cccc(-c2ccc(/C=N/NC(=O)c3[nH]c4ccc(Br)cc4c3-c3ccccc3)s2)c1	5.11% (active)
COc1ccc(NC(=O)CSc2nnc(-c3ccc(-c4nc5ccccc5[nH]4)cc3)o2)cc1	92.7% (inactive)
